Measurements: PubChem BioAssay AID1159580 (chemical genetic matrix, 2015)
In all, about 5,500 compounds went through this assay and about 2,000 (36%) were called active. Inconclusive results (about 18%) are left out. No stated cut-off is given here; in the data, active means normalized growth mostly below about 0.91 (no sharp cut-off); inconclusive means no clear call, values can overlap the other calls; inactive means mostly above about 0.92. Some of the results follow.

Assay: chemical genetic growth profiling, strain panel (AID 1159580);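 further: tested at 20 µM; growth read once vehicle control cultures reached saturation at 30 °C; 1 = growth at the plate median or of vehicle wells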
Details: S. cerevisiae deletion strains, growth OD

Measured: normalized growth

FC(F)(F)c1ccccc1-n1ccnc1
inactive: locus YAL021C, strain ccr4, stronger effect = lower value 0.971 | locus YAL026C, strain drs2, stronger effect = lower value 1.02 | locus YAL030W, strain snc1, stronger effect = lower value 1.01 | locus YAL040C, strain CLN3, stronger effect = lower value 1.01 | locus YBL061C, strain skt5, stronger effect = lower value 1.01 | locus YBR009C, strain hhf1, stronger effect = lower value 1.08 | locus YBR023C, strain chs3, stronger effect = lower value 1 | locus YBR171W, strain sec66, stronger effect = lower value 0.966 | locus YBR231C, strain swc5, stronger effect = lower value 1 | locus YBR279W, strain paf1, stronger effect = lower value 1 | locus YCL011C, strain gbp2, stronger effect = lower value 0.998 | locus YCL016C, strain dcc1, stronger effect = lower value 1.01 | locus YCL061C, strain MRC1 (second series), stronger effect = lower value 1 | locus YCL061C, strain MRC1, stronger effect = lower value 1 | locus YCL069W, strain vba3, stronger effect = lower value 0.999 | locus YCR088W, strain abp1, stronger effect = lower value 0.986 | locus YDL005C, strain med2, stronger effect = lower value 0.992 | locus YDL040C, strain nat1, stronger effect = lower value 1 | locus YDR001C, strain nth1, stronger effect = lower value 0.988 | locus YDR069C, strain doa4, stronger effect = lower value 0.999 | locus YDR137W, strain rgp1, stronger effect = lower value 0.949 | locus YDR159W, strain sac3, stronger effect = lower value 1.04 | locus YDR195W, strain ref2 1.03 | locus YDR297W, strain sur2, stronger effect = lower value 0.995 | locus YDR334W, strain swr1, stronger effect = lower value 0.963 | locus YDR335W, strain msn5, stronger effect = lower value 0.988 | locus YDR363W, strain ESC2, stronger effect = lower value 1.02 | locus YDR392W, strain spt3, stronger effect = lower value 0.993 | locus YEL003W, strain gim4, stronger effect = lower value 0.987 | locus YEL037C, strain rad23, stronger effect = lower value 1 | locus YEL061C, strain CIN8 (second series), stronger effect = lower value 0.995 | locus YER002W, strain NOP16, stronger effect = lower value 0.991 | locus YER015W, strain faa2, stronger effect = lower value 1 | locus YER016W, strain bim1, stronger effect = lower value 1.01 | locus YER111C, strain swi4, stronger effect = lower value 0.999 | locus YER155C, strain BEM2 (second series), stronger effect = lower value 1.04 | locus YFR010W, strain ubp6, stronger effect = lower value 1 | locus YGL167C, strain pmr1, stronger effect = lower value 1.01 | locus YGL173C, strain kem1, stronger effect = lower value 1.01 | locus YGL227W, strain vid30, stronger effect = lower value 1.02 | locus YGL240W, strain doc1, stronger effect = lower value 1.06 | locus YGL253W, strain hxk2, stronger effect = lower value 1 | locus YHR013C, strain ard1, stronger effect = lower value 0.998 | locus YHR027C, strain rpn1, stronger effect = lower value 0.99 | locus YHR030C, strain SLT2, stronger effect = lower value 0.993 | locus YHR079C, strain IRE1, stronger effect = lower value 1.01 | locus YHR142W, strain chs7, stronger effect = lower value 0.935 | locus YJL092W, strain hpr5, stronger effect = lower value 0.975 | locus YJL095W, strain BCK1 (second series), stronger effect = lower value 0.994 | locus YJL095W, strain BCK1, stronger effect = lower value 1 | locus YJL115W, strain asf1, stronger effect = lower value 0.983 | locus YJL129C, strain trk1, stronger effect = lower value 0.974 | locus YJL154C, strain vps35, stronger effect = lower value 1 | locus YJL164C, strain tpk1, stronger effect = lower value 0.978 | locus YJL166W, strain qcr8, stronger effect = lower value 1.01 | locus YJL187C, strain SWE1, stronger effect = lower value 1 | locus YJR066W, strain TOR1, stronger effect = lower value 0.936 | locus YKL160W, strain elf1, stronger effect = lower value 0.971 | locus YKR026C, strain gcn3, stronger effect = lower value 0.993 | locus YKR091W, strain srl3, stronger effect = lower value 1 | locus YLL001W, strain dnm1, stronger effect = lower value 1 | locus YLL026W, stronger effect = lower value 1 | locus YLL041C, strain sdh2, stronger effect = lower value 0.994 | locus YLR027C, strain aat2, stronger effect = lower value 0.99 | locus YLR113W, strain HOG1, stronger effect = lower value 1.05 | locus YLR221C, strain rsa3, stronger effect = lower value 0.985 | locus YLR258W, strain gsy2, stronger effect = lower value 1.03 | locus YLR262C, strain YPT6 (second series), stronger effect = lower value 0.923 | locus YLR320W, strain mms22, stronger effect = lower value 1 | locus YLR342W, strain FKS1, stronger effect = lower value 1 | locus YLR357W, strain rsc2, stronger effect = lower value 1.02 | locus YLR370C, strain arc18, stronger effect = lower value 1 | locus YLR384C, strain iki3, stronger effect = lower value 0.995 | locus YML120C, strain ndi1, stronger effect = lower value 0.979 | locus YMR058W, strain fet3, stronger effect = lower value 0.98 | locus YMR125W, strain sto1, stronger effect = lower value 1.02 | locus YMR129W, stronger effect = lower value 0.992 | locus YMR205C, strain PFK2, stronger effect = lower value 1.09 | locus YMR231W, strain pep5, stronger effect = lower value 1.02 | locus YMR307W, strain GAS1, stronger effect = lower value 1.02 | locus YNL071W, strain lat1, stronger effect = lower value 0.992 | locus YNL175C, strain NOP13, stronger effect = lower value 0.976 | locus YNL183C, strain NPR1, stronger effect = lower value 0.925 | locus YNL197C, strain WHI3, stronger effect = lower value 0.977 | locus YNL209W, strain ssb2, stronger effect = lower value 1 | locus YNL224C, strain SQS1, stronger effect = lower value 0.995 | locus YNL248C, strain rpa49, stronger effect = lower value 0.936 | locus YNL322C, strain KRE1 (second series), stronger effect = lower value 1.01 | locus YNL322C, strain KRE1, stronger effect = lower value 0.996 | locus YNR049C, strain mso1, stronger effect = lower value 0.995 | locus YOR001W, strain rrp6, stronger effect = lower value 0.949 | locus YOR070C, strain gyp1, stronger effect = lower value 1 | locus YOR080W, strain dia2, stronger effect = lower value 1 | locus YOR083W, strain WHI5 (second series), stronger effect = lower value 0.948 | locus YOR083W, strain WHI5, stronger effect = lower value 0.944 | locus YOR106W, strain vam3, stronger effect = lower value 0.951 | locus YOR231W, strain MKK1, stronger effect = lower value 0.981 | locus YOR265W, strain rbl2, stronger effect = lower value 0.991 | locus YOR270C, strain vph1, stronger effect = lower value 0.946 | locus YOR290C, strain snf2, stronger effect = lower value 0.939 | locus YPL051W, strain arl3, stronger effect = lower value 0.98 | locus YPL078C, strain atp4, stronger effect = lower value 0.931 | locus YPL106C, strain sse1, stronger effect = lower value 1.02 | locus YPL240C, strain hsp82, stronger effect = lower value 0.975 | locus YPL241C, strain CIN2, stronger effect = lower value 0.998 | locus YPL256C, strain CLN2, stronger effect = lower value 1.03
